Columns and labels:
Assay in all cases: PBM binding z-score (relative to random genomic background probes); higher = stronger binding; sequences stand for … in GC…GCGATTGACAGCGTAGAATGAAGG
[1] = test system: FXR:RXRa (NR concentration 270 nM, RXRa partner concentration 90 nM)
Summary of the method: (§1)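 Scanned fluorescence from custom Agilent 4×180K protein-binding microarrays was regression-normalized. Binding z-scores use random background probes as reference. Ligand-free nuclear receptor dimers were incubated on the arrays for 1 h and detected with antibodies against each partner (one per run).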

[2] = test system: LXRa:RXRa (NR concentration 270 nM, RXRa partner concentration 90 nM)
Summary of the method: as §1

[3] = test system: LXRa homodimer (NR concentration 270 nM)
Summary of the method: as §1

[4] = test system: LXRb:RXRa (NR concentration 270 nM, RXRa partner concentration 90 nM)
Summary of the method: as §1

[5] = test system: LXRb homodimer (NR concentration 270 nM)
Summary of the method: as §1

[6] = test system: PPARa:RXRa (NR concentration 270 nM, RXRa partner concentration 90 nM)
Summary of the method: as §1

[7] = test system: PPARg:RXRa (NR concentration 180 nM, RXRa partner concentration 90 nM)
Summary of the method: as §1

[8] = test system: PPARg:RXRa 270nM:90nM, anti-RXR (NR concentration 270 nM, RXRa partner concentration 90 nM)
Summary of the method: as §1

[9] = test system: PPARg:RXRa 30nM:10nM, anti-RXR (NR concentration 30 nM, RXRa partner concentration 10 nM)
Summary of the method: as §1

[10] = test system: PPARg:RXRa 90nM:30nM, anti-RXR (NR concentration 90 nM, RXRa partner concentration 30 nM)
Summary of the method: as §1

Sequence | PBM binding z-score [1] | PBM binding z-score [2] | PBM binding z-score [3] | PBM binding z-score [4] | PBM binding z-score [5] | PBM binding z-score [6] | PBM binding z-score [7] | PBM binding z-score [8] | PBM binding z-score [9] | PBM binding z-score [10]
TAGCCTAGGTCATGGGCCAGCATACCACGCGAAC | 4.04 | 3.14 | 0.0336 | 2.05 | -0.463 | 3.9 | 3.38 | 3.53 | 1.26 | 2.69
CCTACTGGGCCAAAAAGGTCATTGGTGCCGATAA | 3.94 | 4.46 | 3.31 | 4.08 | 0.197 | 4.67 | 3.1 | 4.12 | 1.19 | 3.34
TCGTGTAGGTTACCAATGGGGCATTCAGCTTTCT | 0.486 | 1.81 | 0.0515 | 1.44 | 0.0224 | 1.43 | -0.0806 | 1.21 | 2.25 | 1.67
CCGACTGGAGCAAAGGTTACCATACTCAGTACGA | 0.849 | 1.39 | 0.0439 | 1.71 | -0.613 | 4.5 | 8.49 | 8.31 | 8.2 | 8.54
GCGAGTTGGTCAGTAAAAGGTCACACACCGGTCG | 3.43 | 4.42 | 4.78 | 4.07 | 0.343 | 4.36 | 3 | 4.71 | 2.22 | 4.23
CAAACTAGGTCAAGGGTCAAAGTCGAGCCAACCA | 7.52 | 5.72 | 2.34 | 5.71 | 1.02 | 7.64 | 13.1 | 10.9 | 11.4 | 11.8
TCATATAGGTAATACAGGTGAGAGTCGGCATCTA | 0.19 | 0.512 | 0.274 | 0.54 | 0.184 | 1.63 | 1.39 | 2.16 | 3.62 | 2.77
TCACCAAGGTGAAGGTCGTTGATCCCTCTGTAGA | 2.28 | 2.24 | -0.136 | 1.8 | -0.731 | 2.71 | 2.23 | 3.66 | 2.84 | 3.37
CCTAGCAGGCCTGGGTCACTCAAGCATTTCGCTT | 0.369 | 0.545 | -0.474 | 0.861 | -0.369 | 1.34 | -0.336 | 0.314 | -0.828 | -0.485
ATCTCTAGGTAAAGATAGTTCAGTCAATGCAAAT | 0.395 | 4.34 | 0.831 | 0.948 | 0.433 | 0.518 | 0.623 | 0.469 | 0.292 | 0.471
TCAGACTGGTGAAGGTAACTCAGGTACGCAGTCG | -0.62 | 0.98 | -0.387 | 0.192 | -1.07 | 0.467 | 0.185 | 1.29 | 2.82 | 1.98
CCGACTGGGGCAAAGGTTATCATACTCAGTACGA | 1.81 | 1.66 | 0.176 | 1.87 | -1.04 | 5.54 | 10.5 | 9.03 | 8.6 | 9.34
TCTAGCAGGCCAGAGGCTCACTCAAGAGGTACGG | -1.6 | -1.07 | -0.954 | -0.966 | -1.81 | -0.344 | 0.578 | 1.01 | 1.38 | 1.21
CAAACTAGGTAACGAAAGGTCAAAGTCGAATGAC | 4.96 | 7.4 | 6.74 | 6.41 | 2.26 | 5.8 | 6.82 | 6.42 | 3.66 | 5.76
CTCGAAAGGTCGTGCTCAGGAGAGTATACCAAAC | 4.89 | 3.56 | 0.247 | 3.12 | 0.29 | 4.7 | 2.62 | 3.59 | 1.02 | 2.48
CCTAGCAGGCCGGGGTCACTCAAGCATTTCGCTT | 4.66 | 3.63 | -0.0184 | 3.88 | -0.234 | 4.93 | 2.5 | 3.86 | 0.906 | 2.54
TCTAATTGGTCACGGAGGTCACACACGACGGGTA | 3.62 | 4 | 2.74 | 3.75 | 1.6 | 4.35 | 4.51 | 5.01 | 4.41 | 5.06
ACTATTAGTTGAGAGGAGGGCAACCGATAGGTTG | 0.181 | -0.0431 | 0.0481 | -0.187 | 0.248 | 0.335 | 0.512 | 0.15 | 0.176 | 0.106
AATACAGGGGCATCGTAGGCCAGAGTACGCACAG | 0.565 | 0.874 | 0.0851 | 1.04 | 0.436 | 1.06 | 1.13 | 0.622 | 0.174 | 0.275
TCTCGGAGGACAGGAAGGTCAGAGCTTTCCAGAG | 0.736 | 1.07 | 0.00105 | 0.899 | -0.565 | 1.87 | -0.0448 | 1.49 | 2.39 | 1.78
ATATGTAGGTTAAGGGTCAGTCAGGTTGGTTCGC | 3.7 | 3.26 | 1.44 | 3.34 | 0.965 | 6.05 | 11 | 9.37 | 9.35 | 11.6
GCTATTAGTTGAAAGGGCAACCGAATGATTCTCG | 0.555 | 0.733 | 0.435 | 0.971 | 0.134 | 2.33 | 2.9 | 4.29 | 2.39 | 4.05
CTACCAAGGTGAACAAGGTCGTTTATTACTATTC | 1.5 | 1.78 | 0.765 | 2.61 | -0.00441 | 2.46 | 1.06 | 1.2 | 0.0871 | 0.818
CGAACTAGGTCAAGGACAGTGATTCTCCGCACGC | 3.46 | 2.21 | 0.289 | 1.56 | -0.542 | 4.8 | 7.19 | 6.34 | 3.52 | 5.66

Sequence | PBM binding z-score [1] | PBM binding z-score [2] | PBM binding z-score [3] | PBM binding z-score [4] | PBM binding z-score [5] | PBM binding z-score [6] | PBM binding z-score [7] | PBM binding z-score [8] | PBM binding z-score [9] | PBM binding z-score [10]
GCACGGAGGACAAGGTCAGAGCTTTGTCCGTAGA | 1.87 | 1.26 | -0.362 | 1.23 | -0.916 | 2.15 | 0.53 | 1.2 | -0.394 | 0.459
TTACCAAGGTGAGGTGAGGTCGTTGATCCAACTC | 2.75 | 1.64 | -0.251 | 1.2 | -0.802 | 2.03 | 0.585 | 1.25 | 0.427 | 0.705
CAAACTAGGTCAAGTTCAAAGTCGGTTTGTGCCA | 5.99 | 4.84 | 4.22 | 3.64 | 1.37 | 5.81 | 8.91 | 7.48 | 5.88 | 7.46
TCGAGTAGGTTAAGGGCATTCAGAATGGCGTCGA | 0.969 | 1.02 | -0.302 | 0.27 | -1.02 | 1.75 | 1.68 | 2.85 | 1.35 | 2.37
CATACAGGGTCAGCTAGGCCAAAGTAGGGACGGC | 4.83 | 3.04 | 0.0314 | 2.39 | 0.557 | 4.4 | 3.32 | 3.26 | 0.781 | 1.85
CAGCCTAGGTCAGGGTCAGTATAGGAGGAACGTT | 3.28 | 2.28 | 0.154 | 2.3 | -0.746 | 3.73 | 2.37 | 2.52 | 0.577 | 1.52
CCTACTGTGCCACGAAAGGTCATTGATTCAGTGA | 3.98 | 5.43 | 5.47 | 4.73 | 1.31 | 4.62 | 3.72 | 4.36 | 2 | 3.59
ATATGTCGGTTATCGGGTCATTCAGTTTGCGCAT | 2.49 | 2.52 | 1.64 | 2.54 | 0.586 | 3.3 | 2.53 | 2.94 | 0.785 | 2.19
TCTGCTAGGACAACGATGGTCAGCTAATCTGCTA | -0.541 | -0.708 | -0.957 | -0.773 | -0.823 | -0.569 | -0.0545 | 0.0795 | 0.983 | 0.581
CCTGTTAGTTGACCATAAGGGCAACCGAAGCTCG | 0.874 | 0.297 | 0.378 | 0.396 | 0.499 | 0.707 | 0.162 | 0.397 | 0.0716 | 0.159
TTACCTAGGTGAGCTGAGGTCGTTGATCCAACTC | 0.355 | 0.722 | -0.414 | 0.389 | -0.985 | 1.68 | 0.522 | 1.09 | 0.135 | 0.445
ATCGAAAGGTCGTGAGGCGAGTATACAGAAAGGC | 5.83 | 4.11 | 0.273 | 3.21 | 0.391 | 5.07 | 3.85 | 4.18 | 1.56 | 2.61
GCTCGTAGGACAAGGTCAGAGCTTTGTCCGTAGA | 1.45 | 1.74 | -0.722 | 1.25 | -0.639 | 2.44 | 0.258 | 1.16 | -0.473 | 0.455
TCTATTAGTTGGAGGGCAACCGACGAGTCCGTTT | 0.6 | 1.06 | 0.645 | 0.855 | 0.753 | 0.93 | -0.158 | 1.88 | 3.25 | 2.33
CAGCCTAGGTCAGGGGCAGTATAGGAGGAACGTT | 2.14 | 1.38 | -0.331 | 1.27 | -0.805 | 2.38 | 1.3 | 1.75 | 0.184 | 0.954
CAGCCTAGGTCACGGCCAGTATAGGAGGAACGTT | 4.98 | 3.61 | 0.175 | 2.7 | -0.639 | 4.72 | 4.54 | 4.44 | 1.29 | 3.12
TCTCGGAGGACACGAAGGGTCAGAGCTCGACATC | 1.35 | 1.66 | -0.0975 | 1.19 | -1.38 | 2.06 | 0.488 | 1.25 | 1.85 | 1.44
TCATATAGGTAAATGCTAGGTCAAAGTCCGATCT | 1.83 | 3.8 | 5.26 | 2.45 | 0.769 | 2.57 | 1.76 | 2.81 | 3.96 | 3.47
TCTTGAAGATCAACAGGAGGTTAAGAAAGATCGA | 0.539 | 1.27 | 0.226 | 1.15 | -0.64 | 1.41 | -0.0399 | 1.64 | 2.92 | 2.51
GGTTGTAGATCAAGGTTAAGAAAGACTAAGCTAA | 0.73 | 1.3 | 0.323 | 1.19 | 0.361 | 1.5 | 0.938 | 1.63 | 0.752 | 1.31
GCTAGCAGGCCATTTGGGTCGCTCAATGACGGGC | -0.655 | -0.842 | -0.846 | -1.04 | -1.24 | -0.407 | -0.08 | -0.417 | -0.944 | -0.61
ACGGACAGGTGAGTGAAGGTAACTCAGCTGGACG | 0.715 | 0.141 | -0.591 | -0.294 | -0.864 | 0.253 | 0.452 | 0.12 | -0.363 | 0.0719
CTACCAAGGAGAACAAGGTCGTTGATTACTATTC | 0.511 | 0.515 | 0.637 | 0.992 | 0.011 | 0.978 | 0.183 | -0.0538 | -0.107 | -0.114
CCTTACGGGTCAATCCAGGTTATAGCATCGGAGT | 5.24 | 6.46 | 0.547 | 4.05 | 0.285 | 4.76 | 3.53 | 3.75 | 1.26 | 2.54

Source: the supplement of paper PMC6555819
